The record followed here is ChEMBL document CHEMBL3988442, “University of Dundee, Small-Polar-MMV Screening Library” (2021).

In all, about 69,000 compounds went through this assay and about 420 (0.61%) showed an effect of 50% or more. This excerpt belongs to a sample that is enriched for strong results.

The target of this experiment is T1, Histidine--tRNA ligase (Leishmania infantum) (UniProt A4I591).
T1 sequence (whole entry): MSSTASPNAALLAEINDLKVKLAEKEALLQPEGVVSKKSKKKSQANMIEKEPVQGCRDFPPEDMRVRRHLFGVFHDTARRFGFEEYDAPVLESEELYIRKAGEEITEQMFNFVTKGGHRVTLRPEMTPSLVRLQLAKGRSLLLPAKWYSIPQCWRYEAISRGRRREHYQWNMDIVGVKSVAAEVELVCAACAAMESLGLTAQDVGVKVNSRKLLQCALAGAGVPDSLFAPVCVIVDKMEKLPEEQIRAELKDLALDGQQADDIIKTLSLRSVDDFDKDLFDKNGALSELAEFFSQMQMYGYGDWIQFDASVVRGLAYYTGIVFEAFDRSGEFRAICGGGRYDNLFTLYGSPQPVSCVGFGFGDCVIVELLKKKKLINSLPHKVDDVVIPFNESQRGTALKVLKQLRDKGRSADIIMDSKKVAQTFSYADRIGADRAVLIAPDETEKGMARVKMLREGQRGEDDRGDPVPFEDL
The experiment can be described thus: Leishmania infantum Histidine tRNA synthetase (LdHisRS). It is filed as functional. The settings on record: 30 µM. More on the design: scale not given: in the data most compounds retested in dose-response had high values.
As for `Cc1nc(-c2ccc(CC(=O)N3CCNC(=O)C3)cc2)cs1`, the Percent Effect was -9.09%.
`CN(C)CC(=O)N1CCc2sc(C(=O)N3CCOCC3)cc21`: the Percent Effect came out at 15.8%.
With `Cc1ccc(NC2CCN(C(=O)c3c(C)noc3C)CC2)nn1` the figure was 28%; with `COC[C@@H]1CC[C@H]2[C@H](CCN2S(=O)(=O)c2ccc(C)cc2)O1`, 2.65%; with `CNC(=O)N1CCC2(CC1)CC[C@@]1(C(=O)NC)CN(S(C)(=O)=O)C[C@@H]21`, 9.72%.
As to `NC[C@H]1CC[C@H](C(NC(=O)c2cccc(F)c2)c2ccccn2)CC1` (some centres not stated), the Percent Effect was 60%.
`Cc1n[nH]c(CN2CCN(Cc3ccccc3)[C@@H]3CS(=O)(=O)C[C@@H]32)n1`: the Percent Effect was determined as 32%.
For `Cc1cc(C)cc(NC(=O)Nc2c(O)oc3ccccc3c2=O)c1`, the Percent Effect came out at 16.1%.
Consider `Cc1ccc(-n2cc(S(=O)(=O)Nc3cccc(C(=O)O)c3C)cn2)cc1`, for which the Percent Effect came out at 13%.
With `CN(C)C(=O)Cc1ccccc1NCc1cccc2cccnc12` the figure was 13.6%; with `NC(=O)c1ccc(N2CCCCC2)c(NC(=O)c2ccc(F)cc2F)c1`, 18.3%.
Consider `O=C(c1ccncc1)N1C[C@@H]2CC[C@H](C1)N(C(=O)N1CCOCC1)C2`, for which the Percent Effect stood at 12.6%.
To `O=C(NC[C@H]1CC[C@H](c2ccnc3ncnn32)CC1)c1ccccn1` belongs 7.04%; to `Cc1noc(C(C)Nc2ccc3c(c2)CCC3)n1` (configuration not stated), 9.38%.
For the compound `CCCS(=O)(=O)N1C[C@@H](c2nc(C)no2)C[C@H]2OCC[C@H]21`, the Percent Effect is 11.7%.
With `Cn1cccc(NC(=O)COc2ccc(Br)cc2)c1=O` the figure was 26.1%.
Take `O=C(NCc1cccnc1)[C@H]1CC[C@@H]2[C@@H](CCN2c2ncccn2)O1`: the Percent Effect turned out to be 7%.
To `O=C1NC(c2ccccc2)=N[C@@]12CC[C@@H]1CN(Cc3ccncc3)C[C@@H]12` belongs 25%.
`COCCn1cc(NCc2cn(C)nc2-c2ccncc2)cn1`: the Percent Effect was determined as 51.8%.
On to `CC(C)OCCN1CCc2cncnc2C1`, for which the Percent Effect stood at 37.1%.
To `CCC(=O)Nc1ccc2c(c1)C1(CCOCC1)CN2CCOC` belongs 46%.
To `CCc1ccc2c(C3CN(C(C)=O)C3)ncn2c1` belongs 17.6%.
With `COCc1nc2cc(NCc3ccncc3)ccc2o1` the figure was 100%.
Take `O=C(c1ccco1)N1C[C@@H]2[C@@H](C1)OCC(=O)N2Cc1cccnc1`: the Percent Effect worked out at 20.4%.
As for `COc1ccc(Oc2nccc3occc23)cc1CN1CCCC1`, the Percent Effect turned out to be 58.1%.
Take `CN(CCCOc1ccccc1Cl)C(=O)CN1C(=O)CCNC1=O`: the Percent Effect was determined as 14.2%.
Take `CCc1ccc(C(=O)N2C[C@@H]3COC[C@@H](C(=O)NC)[C@@H]3C2)cc1`: the Percent Effect is 14%.
As to `CN(Cc1ccco1)[C@@H]1CN(Cc2nccn2C)[C@@H]2CCCO[C@H]12`, the Percent Effect was 27%.
To `CCc1ccc(C(=O)NCCNc2ncccn2)cc1` belongs 2.63%; to `CCCn1nc2c(cc1=O)CN(Cc1c(C)noc1C)CC2`, 27.3%.
To `CC(C(=O)NCc1ccc(N2CCNC(=O)C2)cc1)c1cccs1` (configuration not stated) belongs 20.9%; to `O=C(O)C1c2nc[nH]c2CCN1CC(c1ccccc1)c1ccccc1` (configuration not stated), 107%; to `Cc1ncsc1C(=O)N1CC[C@@H]2[C@@H](CC1)OCCN2c1cccnc1`, 10.5%.
With `O=C1NC[C@@]2(C(=O)O)CN(Cc3ccc(Oc4ccccc4)cc3)C[C@@H]12` the figure was 12.1%; with `Fc1cccc(CN2CCC(c3cc4ncccc4cn3)CC2)c1F`, 29.6%.
Consider `Cc1nnc(NCCc2coc(-c3ccccc3)n2)c(C#N)c1C`, for which the Percent Effect came to 51.4%.
Take `CCN1C(=O)C(C#N)=C(C)/C(=C/C2=Cc3ccccc3OC2)C1=O`: the Percent Effect came to 86.8%.
With `N#Cc1ccc(C(=O)N2CC[C@H]3[C@H]2CCN3CC2CCOCC2)cc1` the figure was -5.77%.
In the case of `CN(C)C(=O)c1nc2c(s1)CCCN2Cc1ccccc1`, the Percent Effect was -245%.
In the case of `CN(C)[C@H]1COC[C@@H]2CN(Cc3ccc4c(c3)OCO4)C[C@@H]21`, the Percent Effect came out at 16.2%.
For the compound `CN1CCN(C[C@@H]2OC[C@H]3CN(CCc4ccccc4)CC[C@H]32)CC1`, the Percent Effect is 22.6%.
Turning to `CN(CCN1CCOCC1)C(=O)CCCc1ccccc1`, the Percent Effect is 11.4%.
Regarding `CCn1nc2c(cc1=O)CN(c1nc3ccccc3s1)CC2`, the Percent Effect is 72.7%.
To `Cc1cc(N2CCC(CC(N)=O)CC2)nc(-c2ccncc2)n1` belongs 15.6%; to `CCCC(=O)N1CC[C@@H]2[C@H](CC1)N(Cc1cccnc1)CCS2(=O)=O`, 17.3%; to `COc1ccccc1C1(CNCc2cccc(C#N)c2)CCOCC1`, 49.5%.
To `Cc1ccc(-c2nnc(CN3CCc4cnc(C)nc4C3)o2)cc1` belongs 40%.
For `CC(=O)N1[C@H](Cn2cncn2)C[C@@H]2CN(Cc3cccnc3)CC[C@@H]21`, the Percent Effect was found to be 13.9%.
As for `CCc1cccc(OCCCN(C)C(=O)CN2CCNC2=O)c1`, the Percent Effect was 8.85%.
On to `CCCn1nc2c(cc1=O)CN(Cc1nc(C)c3ccccc3n1)CC2`, for which the Percent Effect was found to be 27.1%.
To `Cc1nc(N2CCCC2)nc2c1CCN(C(=O)C1CCCC1)CC2` belongs 23.3%; to `CN1CCN(c2cccc(NC(=O)NCc3csc(N(C)C)n3)c2)C1=O`, 64.7%; to `CS(=O)(=O)N1C[C@@H]2COC[C@@H](CC(=O)N3CCCO3)[C@@H]2C1`, 7.89%.
With `O=C(NCC1CC1)[C@H]1C[C@H]2OCC[C@H]2N(Cc2ccoc2)C1` the figure was 10.5%.
Take `O=c1[nH]nc(-c2cccs2)c2sc(N3CCOCC3)nc12`: the Percent Effect was found to be 11.9%.
To `COCCCN(C)C(=O)Cn1cccc(OC)c1=O` belongs 107%; to `O=C(Cc1ccncc1)N1C[C@@H]2CC[C@H](C1)N(Cc1ccccc1)C2=O`, 6.56%.
With `O=C1OCCN1CC(=O)N1C[C@H]2CC[C@@H]1CN(Cc1cscn1)C2` the figure was -18.2%.
Take `c1cc2nccc(CC3CCCN(Cc4ncc[nH]4)CC3)c2cn1` (configuration not stated): the Percent Effect stood at 50%.
With `Cc1oncc1C(=O)N1CC[C@H]2[C@@H]1CCC(=O)N2CC1CC1` the figure was 0%.
To `NC(=O)N1C[C@H](NC(=O)c2cscn2)[C@@H]2OCCC[C@@H]21` belongs 13.6%; to `CSCC(=O)N1C[C@H]2CC[C@@H]1CN(Cc1ccccc1)C2`, 26.9%.
Take `O=C(NCc1cccnc1N1CCc2ccccc2C1)c1cc(=O)[nH][nH]1`: the Percent Effect came to 50%.
To `CN(C)CCO[C@H]1CN(C(=O)c2cccs2)[C@@H]2COC[C@H]12` belongs 10.9%; to `Cc1noc(C(C)Nc2ccc3oc(C)nc3c2)n1` (configuration not stated), 106%.
As for `O=C(Cc1csc(-c2ccco2)n1)N1CCN(c2nccs2)CC1`, the Percent Effect amounted to 20%.
With `COc1ccsc1C(=O)Nc1cc(CN2CCOCC2)ccc1C` the figure was -11.1%; with `Cc1nnc(NCC(c2cccs2)N2CCCC2)c(C#N)c1C` (configuration not stated), 32.9%.
Regarding `O=S1(=O)C[C@@H]2[C@H](C1)N(S(=O)(=O)N1CCCC1)CCN2Cc1ccccc1`, the Percent Effect is 19.2%.
To `Cn1nc2c(cc1=O)CN(Cc1nc(-c3ccccn3)no1)CC2` belongs 99.1%; to `CN(C)C[C@H]1OC[C@@H]2CCN(S(=O)(=O)c3ccc(F)cc3)C[C@@H]21`, -4.59%; to `COc1ncccc1CN1C[C@@H]2COC[C@]2(COc2ccccn2)C1`, 7.69%.
With `Cc1ccc(S(=O)(=O)Nc2ccc(-n3nnn(C)c3=O)cc2)cc1` the figure was 12.2%.
With `CCN1CCN(Cc2coc(-c3cccc(F)c3)n2)CC1` the figure was 21.9%.
As for `Cn1cccc(NC(=O)NCCc2cccc(O)c2)c1=O`, the Percent Effect is 55%.
`CCOc1ccc(C(=O)N2C[C@H]3CC[C@@H]2CN(C)C3)cc1OCC`: the Percent Effect was 15.1%.
To `CSc1ccc(C(CN)N2CCc3sccc3C2)cc1` (configuration not stated) belongs 71.4%.
